Measured values taken from PubChem BioAssay (Tox21).
Unmarked numbers belong to inactive results. Inconclusive results are not listed. A call without a number means that no potency is given here. Calls of active or inactive are those of the source. Unless noted, calls follow the shape of the dose curve; as a rule, active = well fitted curve in the direction sought with a large enough effect in the repeat runs; inconclusive = weak or mixed curves; inactive = no such curve, though single readings can be large; an effect the other way counts as inactive or inconclusive.

Assays:
[1] = biological target: Estrogen receptor beta (Homo sapiens) (UniProt Q92731); experiment: qHTS assay to identify small molecule antagonists of the estrogen receptor beta (ER-beta) signaling pathway (AID 1259378; active = well fitted inhibition curve with a large enough effect in the signal ratio in the repeat runs, not every such curve was filed as active; the % refers to the signal ratio; also: potency is read from the fitted curve at half-maximal effect)
Outline: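 ER-beta-UAS-bla HEK293T (GripTite) cells in 2% charcoal-stripped FBS medium were preincubated 6 hr at 37C, dosed with compound, then stimulated with 1 nM E2 (final) for 16 hr; beta-lactamase reporter read by B/G FRET fluorescence after 2 hr substrate loading.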

[2] = qHTS assay to identify small molecule agonists of the androgen receptor (AR) signaling pathway in the presence of an antagonist - cell viability counter screen (AID 1259379); also: nearly all actives have a fitted effect of over 25% in size; also: potency is read from the fitted curve at half-maximal effect
Outline: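 Nilutamide-containing (3.0uM final) MDA-kb2 cultures, 3,000 cells/well, were treated with compounds across 15 concentrations. After 16 hr at 37C with no CO2, cell viability was determined by CellTiter-Fluor fluorescence in the luciferase assay wells.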

[3] = qHTS assay to identify small molecule agonists of the estrogen receptor beta (ER-beta) signaling pathway - cell viability counter screen (AID 1259380); also: nearly all actives have a fitted effect of over 30% in size; also: potency is read from the fitted curve at half-maximal effect
Outline: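 Steps: plate ER-beta-UAS-bla HEK293T cells, rest 6 hr; add compounds in DMSO; incubate 16 hr at 37C, 5% CO2; add FRET substrate 2 hr; add CellTiter-Glo, wait 30 min at room temperature; read luminescence.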

[4] = biological target: Estrogen receptor beta (Homo sapiens) (UniProt Q92731); experiment: qHTS assay to identify small molecule agonists of the estrogen receptor beta (ER-beta) signaling pathway (AID 1259377; active = well fitted activation curve with a large enough effect in the signal ratio in the repeat runs, not every such curve was filed as active; the % refers to the signal ratio)
Outline: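 Reporter cells (HEK293T, ER-beta-UAS-bla) receive compounds or DMSO after a 6 hr pre-incubation. They then incubate 16 hr at 37C/5% CO2, and fluorescence from LiveBLAzer B/G substrate is measured after 2 hours at room temperature.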

[5] = qHTS assay to identify small molecule antagonists of the estrogen receptor beta (ER-beta) signaling pathway - cell viability counter screen (AID 1259382); also: nearly all actives have a fitted effect of over 55% in size; also: potency is read from the fitted curve at half-maximal effect
Outline: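 Viability is scored by CellTiter-Glo luminescence (30 min, room temperature) in ER-beta-UAS-bla HEK293T wells already read for reporter fluorescence. Compound exposure lasts 16 hr at 37C alongside 1nM 17-beta-estradiol in charcoal-stripped serum medium.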

[6] = qHTS assay to identify small molecule agonists or antagonists of the thyroid stimulating hormone receptor (TSHR) signaling pathway - wild type cell line counter screen (AID 1259384; calls by dose curve)
Outline: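 Wild-type HEK293 cells were plated 18 h at 37 C/5% CO2, pin-dosed with compound plus Ro20-1724 medium, held 30 min at room temperature, then given cAMP-d2 and anti-cAMP-cryptate; fluorescence was read after 1 h. Fifteen concentrations, triplicate.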

[7] = biological target: Thyrotropin receptor (Homo sapiens) (UniProt P16473); experiment: qHTS assay to identify small molecule antagonists of the thyroid stimulating hormone receptor (TSHR) signaling pathway (AID 1259385; calls by dose curve; also: nearly all actives have a fitted effect of over 20% in size; also: potency is read from the fitted curve at half-maximal effect)
Outline: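 TSHR-HEK293 cells were plated and held 18 h at 37C/5% CO2, then given compound plus Ro20-1724 and stimulated with TSH at 1.5 ng/mL final. After 30 min at room temperature, cAMP was detected with cAMP-d2/anti-cAMP-cryptate (1 h) by fluorescence.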

[8] = qHTS assay to identify small molecule agonists of the estrogen receptor alpha (ER-alpha) signaling pathway in the presence of an antagonist - cell viability counter screen (AID 1259386);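 also: cells exposed to compounds for 22 h at 37 °C before the viability read; nearly all actives have a fitted effect of over 30% in size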; also: potency is read from the fitted curve at half-maximal effect
Outline: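 In this counter screen, compound effects on VM7Luc4E2 viability were tested in the presence of the antagonist ICI-182,780 at 10.0nM final. Compounds were dosed at 15 concentrations, exposure lasted 22hr, and the CellTiter-Fluor signal was read.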

[9] = biological target: Estrogen receptor (Homo sapiens) (UniProt P03372); experiment: qHTS assay to identify small molecule agonists of the estrogen receptor alpha (ER-alpha) signaling pathway in the presence of an antagonist (AID 1259383; calls by dose curve; also: top concentration of the series differs between compounds; nearly all actives have a fitted effect of over 15% in size)
Outline: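 Readout was ERE-driven luciferase luminescence in VM7Luc4E2 cells, which express full-length ER-alpha endogenously. Compounds were tested at 15 concentrations for 22hr alongside 10.0nM ICI-182,780 (final concentration).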

[10] = biological target: Androgen receptor (Homo sapiens) (UniProt P10275); experiment: qHTS assay to identify small molecule agonists of the androgen receptor (AR) signaling pathway in the presence of an antagonist (AID 1259381; calls by dose curve; also: nearly all actives have a fitted effect of over 15% in size)
Outline: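 Reporter-gene luminescence from MDA-kb2 cells exposed 16hr at 37C (0% CO2) to 15-point compound titrations with 3.0uM final nilutamide as AR antagonist.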

Estrogen receptor beta (Homo sapiens), sequence (Q92731 whole entry, looked up): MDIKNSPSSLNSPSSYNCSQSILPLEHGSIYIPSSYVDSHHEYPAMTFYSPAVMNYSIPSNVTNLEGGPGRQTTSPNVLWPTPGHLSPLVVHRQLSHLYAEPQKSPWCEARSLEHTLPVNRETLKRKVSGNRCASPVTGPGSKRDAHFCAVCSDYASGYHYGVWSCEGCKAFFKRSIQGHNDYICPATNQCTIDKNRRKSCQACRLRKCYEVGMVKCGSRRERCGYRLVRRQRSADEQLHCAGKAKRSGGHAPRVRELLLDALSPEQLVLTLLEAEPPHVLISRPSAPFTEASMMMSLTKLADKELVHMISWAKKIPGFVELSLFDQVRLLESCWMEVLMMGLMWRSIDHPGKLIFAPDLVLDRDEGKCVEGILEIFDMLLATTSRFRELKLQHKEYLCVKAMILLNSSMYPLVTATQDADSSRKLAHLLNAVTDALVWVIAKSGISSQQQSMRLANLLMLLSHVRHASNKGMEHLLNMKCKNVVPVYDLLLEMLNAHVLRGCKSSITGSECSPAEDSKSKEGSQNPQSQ
Androgen receptor (Homo sapiens), sequence (P10275 whole entry, looked up): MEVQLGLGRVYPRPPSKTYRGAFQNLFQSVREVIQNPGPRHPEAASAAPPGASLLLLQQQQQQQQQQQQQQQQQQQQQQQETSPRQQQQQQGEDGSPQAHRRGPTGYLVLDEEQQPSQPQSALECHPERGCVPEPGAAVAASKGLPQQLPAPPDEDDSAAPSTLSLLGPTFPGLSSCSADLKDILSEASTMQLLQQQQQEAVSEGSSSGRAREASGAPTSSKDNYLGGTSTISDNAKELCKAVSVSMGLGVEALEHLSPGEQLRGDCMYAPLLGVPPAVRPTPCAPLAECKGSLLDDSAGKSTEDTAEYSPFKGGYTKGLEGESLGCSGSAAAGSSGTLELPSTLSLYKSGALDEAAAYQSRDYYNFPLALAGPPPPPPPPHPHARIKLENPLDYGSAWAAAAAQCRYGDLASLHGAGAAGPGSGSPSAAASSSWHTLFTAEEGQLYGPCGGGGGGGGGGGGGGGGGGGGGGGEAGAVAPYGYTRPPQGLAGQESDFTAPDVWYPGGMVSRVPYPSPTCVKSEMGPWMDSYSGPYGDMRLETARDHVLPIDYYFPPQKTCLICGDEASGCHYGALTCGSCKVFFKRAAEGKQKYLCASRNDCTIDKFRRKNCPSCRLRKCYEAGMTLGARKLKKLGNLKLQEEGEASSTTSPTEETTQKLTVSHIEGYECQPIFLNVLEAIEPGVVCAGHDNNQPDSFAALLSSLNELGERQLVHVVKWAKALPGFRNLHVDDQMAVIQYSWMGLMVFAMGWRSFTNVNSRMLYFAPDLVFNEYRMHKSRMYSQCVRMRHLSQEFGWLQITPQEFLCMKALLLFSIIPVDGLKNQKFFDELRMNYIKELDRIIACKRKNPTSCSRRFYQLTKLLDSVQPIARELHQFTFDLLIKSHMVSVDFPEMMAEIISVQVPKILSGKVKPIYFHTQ
Estrogen receptor (Homo sapiens), sequence (P03372 whole entry, looked up): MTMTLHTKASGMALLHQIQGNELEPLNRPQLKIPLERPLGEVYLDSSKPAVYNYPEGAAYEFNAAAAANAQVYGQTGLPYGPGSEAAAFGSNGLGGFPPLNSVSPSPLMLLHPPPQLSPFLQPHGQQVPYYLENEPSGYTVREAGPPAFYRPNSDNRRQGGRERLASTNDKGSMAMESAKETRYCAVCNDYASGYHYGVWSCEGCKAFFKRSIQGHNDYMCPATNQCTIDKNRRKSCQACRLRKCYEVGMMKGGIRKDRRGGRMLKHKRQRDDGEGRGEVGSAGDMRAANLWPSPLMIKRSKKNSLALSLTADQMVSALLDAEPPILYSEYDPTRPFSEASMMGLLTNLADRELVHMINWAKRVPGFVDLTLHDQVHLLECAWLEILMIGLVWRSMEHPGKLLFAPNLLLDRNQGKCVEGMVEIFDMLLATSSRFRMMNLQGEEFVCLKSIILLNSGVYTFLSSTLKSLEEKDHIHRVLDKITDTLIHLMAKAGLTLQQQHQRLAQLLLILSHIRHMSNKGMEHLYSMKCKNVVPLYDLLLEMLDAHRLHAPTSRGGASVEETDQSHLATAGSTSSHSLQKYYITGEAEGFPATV
Thyrotropin receptor (Homo sapiens), sequence (P16473 whole entry, looked up): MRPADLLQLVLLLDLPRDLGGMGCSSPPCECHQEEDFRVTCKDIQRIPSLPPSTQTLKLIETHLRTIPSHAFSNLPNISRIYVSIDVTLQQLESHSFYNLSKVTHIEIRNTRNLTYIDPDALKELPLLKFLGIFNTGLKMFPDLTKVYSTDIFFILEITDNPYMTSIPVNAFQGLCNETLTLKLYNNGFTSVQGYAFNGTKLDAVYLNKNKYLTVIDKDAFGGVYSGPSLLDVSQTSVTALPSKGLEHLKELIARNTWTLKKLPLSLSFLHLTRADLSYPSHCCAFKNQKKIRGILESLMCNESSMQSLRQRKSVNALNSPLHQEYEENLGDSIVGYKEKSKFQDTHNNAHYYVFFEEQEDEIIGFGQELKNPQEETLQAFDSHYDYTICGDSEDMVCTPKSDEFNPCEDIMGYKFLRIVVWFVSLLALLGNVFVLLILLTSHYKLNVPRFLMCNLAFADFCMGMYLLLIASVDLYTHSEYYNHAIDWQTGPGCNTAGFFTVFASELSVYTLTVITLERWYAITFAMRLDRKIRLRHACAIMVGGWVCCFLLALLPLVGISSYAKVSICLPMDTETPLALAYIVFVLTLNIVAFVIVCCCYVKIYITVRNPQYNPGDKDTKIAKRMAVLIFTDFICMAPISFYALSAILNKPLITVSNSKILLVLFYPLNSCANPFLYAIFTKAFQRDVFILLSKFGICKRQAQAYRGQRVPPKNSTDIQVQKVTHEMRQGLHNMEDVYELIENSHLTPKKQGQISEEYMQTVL

Row | SMILES | Potency [1] | Potency [2] | Potency [3] | Potency [4] | Potency [5] | Potency [6] | Potency [7] | Potency [8] | Potency [9] | Potency [10]
1 | O=C=NC1CCC(CC2CCC(N=C=O)CC2)CC1 (centres undefined) | inactive | 30.6 µM (active) | 68.6 µM (active) | – | – | – | – | – | – | –
2 | CN(C(=O)CCCOc1ccc2[nH]c(=O)ccc2c1)C1CCCCC1 | – | inactive | inactive | inactive | inactive | inactive | inactive | inactive | – | –
3 | CC1(C)[C@H]2CC[C@]1(C)[C@H](O)C2 | inactive | inactive | inactive | – | inactive | – | – | inactive | – | –
4 | CCOC(=O)[C@H](CCc1ccccc1)N[C@H]1CCc2ccccc2N(CC(=O)O)C1=O | – | inactive | 11.9 µM (active) | inactive | – | – | 29.8 µM (active) | inactive | – | –
5 | CC(C)(C)c1ccc(S)cc1 | – | inactive | – | inactive | inactive | – | inactive | inactive | inactive | –
6 | CCOC(=O)C1=C(C)NC(C)=C(C(=O)OC)C1c1cccc([N+](=O)[O-])c1 (centres undefined) | inactive | inactive | inactive | – | inactive | – | – | inactive | inactive | –
7 | CC(C)CCCC(C)CCO (centres undefined) | inactive | inactive | inactive | – | inactive | inactive | inactive | inactive | inactive | inactive
8 | O=[N+]([O-])c1cc[n+]([O-])cc1 | 43.3 µM (active) | inactive | 27.3 µM (active) | – | – | inactive | – | 68.6 µM (active) | inactive | inactive
9 | CC(C)(C)c1cc(CCC(=O)OCC(COC(=O)CCc2cc(C(C)(C)C)c(O)c(C(C)(C)C)c2)(COC(=O)CCc2cc(C(C)(C)C)c(O)c(C(C)(C)C)c2)COC(=O)CCc2cc(C(C)(C)C)c(O)c(C(C)(C)C)c2)cc(C(C)(C)C)c1O | inactive | inactive | inactive | – | inactive | inactive | inactive | inactive | inactive | –
10 | CCCCCCCCCC(=O)OCC | inactive | inactive | inactive | – | inactive | inactive | inactive | inactive | inactive | –
11 | CN1CCN(C2=Nc3ccccc3Sc3ccc(Cl)cc32)CC1 | inactive | inactive | inactive | – | – | inactive | inactive | inactive | – | inactive
12 | COc1ccccc1OC(=O)Oc1ccccc1OC | inactive | inactive | 23.7 µM (active) | – | – | inactive | inactive | inactive | – | inactive
13 | CN1CCC(=C2c3ccccc3C=Cc3ccccc32)CC1 | inactive | inactive | 26.6 µM (active) | – | 21.1 µM (active) | inactive | inactive | inactive | inactive | –
14 | CCCCOC(=O)/C=C\C(=O)OCCCC | – | inactive | – | inactive | inactive | – | – | inactive | inactive | –
15 | C[C@H](CCC(=O)O)[C@H]1CC[C@H]2[C@@H]3[C@H](O)C[C@@H]4C[C@H](O)CC[C@]4(C)[C@H]3CC[C@]12C | – | inactive | – | inactive | inactive | inactive | inactive | inactive | inactive | –
16 | Cc1cccc(OCCOc2cccc(C)c2)c1 | inactive | inactive | inactive | – | inactive | inactive | inactive | inactive | inactive | –
17 | SC1CCCC1 | inactive | inactive | inactive | – | inactive | inactive | inactive | inactive | inactive | –

Row | SMILES | Potency [1] | Potency [2] | Potency [3] | Potency [4] | Potency [5] | Potency [6] | Potency [7] | Potency [8] | Potency [9] | Potency [10]
18 | O=C1[C@H](CC[C@H](O)c2ccc(F)cc2)[C@@H](c2ccc(O)cc2)N1c1ccc(F)cc1 | – | – | – | inactive | inactive | – | inactive | inactive | inactive | –
19 | CCOc1ccc(NC(=O)CC(C)=O)cc1 | inactive | inactive | inactive | – | inactive | – | – | inactive | – | –
20 | NCc1ccccc1 | inactive | inactive | inactive | – | inactive | inactive | – | inactive | – | –
21 | C1CCC2OC2C1 (centres undefined) | inactive | inactive | inactive | – | inactive | inactive | – | inactive | inactive | inactive
22 | c1ccc(-c2nc[nH]c2-c2ccccc2)cc1 | – | inactive | inactive | inactive | inactive | – | inactive | inactive | – | –
23 | C=C(C)C(=O)OCCOc1ccccc1 | inactive | inactive | inactive | – | inactive | – | – | inactive | inactive | inactive
24 | CCN(CC)CCOC(=O)C1(c2ccccc2)CCCC1 | inactive | inactive | inactive | – | inactive | inactive | – | inactive | inactive | inactive
25 | Nc1nc(CC(=O)O)cs1 | – | inactive | – | inactive | – | inactive | inactive | inactive | – | –
26 | CCCCOC(=O)c1ccccc1C(=O)OCC(CC)CCCC (centres undefined) | – | inactive | – | inactive | inactive | inactive | – | inactive | inactive | –
27 | CCCCCCCCCC=O | – | inactive | – | inactive | inactive | inactive | inactive | inactive | inactive | –
28 | CC(=O)OC/C=C/c1ccccc1 | inactive | inactive | inactive | – | inactive | inactive | inactive | inactive | – | –
29 | CCCc1ccccc1 | inactive | inactive | inactive | – | inactive | inactive | – | inactive | inactive | –
30 | CCCCOc1ccc(CC(=O)NO)cc1 | – | inactive | 9.44 µM (active) | inactive | – | – | inactive | – | – | –
31 | O=CNc1ccccc1 | inactive | inactive | – | – | inactive | – | – | inactive | – | –
32 | CC(C(=O)O)c1ccc(-c2ccccc2)c(F)c1 (centres undefined) | inactive | inactive | – | – | inactive | – | – | inactive | inactive | –
33 | Oc1ccc(O)c2c(O)cccc12 | inactive | – | – | – | inactive | inactive | – | inactive | inactive | –
